# KLF5 inhibitor: suppresses KLF5 promoter-driven expression; DLD-1 KLF5 promoter-luciferase reporter, luminescence; inhibition, % at 5 µM; hit rate 0.23% among 290,000;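 active = inhibition above a per-plate limit of that plate's mean compound inhibition plus 3 SD, cut at about 60% in these data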;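 note: higher means less KLF5 promoter-driven luciferase light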
# 697 NFkB inh: inhibitors of the PMA/ionomycin-induced NF-kB reporter in 697 B cells. hit rate 0.33% among 330,000. 697 B-cell NF-kB luciferase reporter, 16 h. inhibition, % at 4 µM; in the data active = inhibition above about 35%
# TMEM16A inh: blocks the mouse calcium-activated chloride channel TMEM16A. Q8BHY3. HEK293 TMEM16A/YFP iodide influx fluorescence, ionomycin. normalized B-score (activity score, 25-100; higher = stronger inhibition) at 10 µM. hit rate 1.2% among 310,000. AID 588511;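 active = ratio plate-corrected score three or more library SD toward inhibition, starting fluorescence score within five deviations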;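 note: score derived from kinetic fluorescence span divided by baseline fluorescence per well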
# Target sequence (Q8BHY3 whole entry, looked up): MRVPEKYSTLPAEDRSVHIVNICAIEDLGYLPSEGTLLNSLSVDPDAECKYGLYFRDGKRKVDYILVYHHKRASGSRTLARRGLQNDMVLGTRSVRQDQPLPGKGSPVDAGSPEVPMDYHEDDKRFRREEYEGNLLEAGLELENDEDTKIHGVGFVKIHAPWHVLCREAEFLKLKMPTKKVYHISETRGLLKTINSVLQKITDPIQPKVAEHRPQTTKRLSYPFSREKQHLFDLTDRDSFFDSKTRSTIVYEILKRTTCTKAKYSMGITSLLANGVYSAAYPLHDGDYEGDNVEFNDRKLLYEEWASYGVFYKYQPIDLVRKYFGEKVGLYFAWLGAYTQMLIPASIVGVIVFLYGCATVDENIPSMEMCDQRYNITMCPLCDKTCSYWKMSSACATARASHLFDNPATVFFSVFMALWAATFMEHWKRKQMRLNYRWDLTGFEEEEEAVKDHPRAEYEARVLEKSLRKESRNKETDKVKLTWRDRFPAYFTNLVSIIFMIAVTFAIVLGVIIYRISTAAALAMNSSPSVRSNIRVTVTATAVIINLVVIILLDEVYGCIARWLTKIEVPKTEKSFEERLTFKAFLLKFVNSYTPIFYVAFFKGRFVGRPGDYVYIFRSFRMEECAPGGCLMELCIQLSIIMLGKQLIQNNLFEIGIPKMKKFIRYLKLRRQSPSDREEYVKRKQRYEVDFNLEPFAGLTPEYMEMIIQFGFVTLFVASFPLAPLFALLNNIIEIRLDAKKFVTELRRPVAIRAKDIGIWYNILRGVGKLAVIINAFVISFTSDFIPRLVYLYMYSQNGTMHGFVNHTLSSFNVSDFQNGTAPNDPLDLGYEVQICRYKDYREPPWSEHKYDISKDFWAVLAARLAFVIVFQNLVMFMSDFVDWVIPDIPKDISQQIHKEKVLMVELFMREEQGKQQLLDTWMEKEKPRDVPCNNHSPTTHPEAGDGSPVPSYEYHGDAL
# aSyn UTR inh: 5' untranslated region of α-synuclein, MLPCN primary screen | hit rate 0.82% among 300,000 | alpha-synuclein 5'UTR reporter, inhibitor activity | inhibition, % (tested at 7.5 µM); in the data active = inhibition above about 60%;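 note: H4 neuroglioblastoma cells stably carrying SNCA 5'UTR luciferase fusion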
# Jurkat NFkB inh: lowers PMA/ionomycin-induced NF-kB signal in Jurkat cells; inhibition, % at 4 µM; PMA/ionomycin-induced NF-kB luciferase reporter, luminescence; hit rate 0.53% among 330,000; in the data active = inhibition above about 50%
# ANO1 activ: activates or potentiates the mouse TMEM16A chloride channel | Q8BHY3 | HEK293 TMEM16A/YFP-H148Q/I152L, iodide quench fluorescence; active compounds read low | B-score at 10 µM | hit rate 0.3% among 340,000;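 active = fluorescence-ratio B-score plate-corrected deviation score at least 3 library SD below zero, with starting fluorescence score within 5 deviations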;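 note: channel opened by trigger with iodide after compound preincubation; score built on the fluorescence ratio of max minus min over baseline; more negative score means more quench and so TMEM16A activation or potentiation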
# Jurkat NFkB conf: inhibitors of the PMA/ionomycin-induced NF-kB reporter in Jurkat cells, retest; Jurkat NF-kB luciferase, 16 h; inhibition, % at 4 µM; shares compounds with Jurkat NFkB inh; hit rate 27% among 2,700;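 active = inhibition reaching about 45% at 4 µM in either replicate, limit read from the data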
# 697 NFkB conf: lowers PMA/ionomycin-induced NF-kB signal in 697 B cells; shares compounds with 697 NFkB inh; 697 B-cell NF-kB luciferase, 16 h; inhibition, % at 4 µM; hit rate 35% among 2,000; in the data active = inhibition mostly above about 28%, no sharp cut-off; inactive = mostly below about 22%
# A number is an active result; n = inactive; u = inconclusive; x = no result given. Shown are actives, neighbours in structure and some others; about 2.5% of the full set was active somewhere.
SMILES,KLF5 inhibitor,697 NFkB inh,TMEM16A inh,aSyn UTR inh,Jurkat NFkB inh,ANO1 activ,Jurkat NFkB conf,others
COc1ccc(S(=O)(=O)N2CCNCC2)cc1,n,n,n,n,n,n,x,
Clc1ccc(/C=C/c2nc3ccccc3[nH]2)cc1,n,n,n,u,n,n,n,697 NFkB conf=n
Cc1ccc2nc(NC(=O)c3ccc4c(c3)OCO4)sc2c1,n,n,n,n,n,n,n,
N#Cc1cc2cc3c(cc2nc1SCC(=O)OC1CCCCC1)OCO3,n,n,n,n,n,n,x,
Cc1ccc(-c2cc(-c3ccc(C)cc3O)[nH]n2)cc1,n,n,n,n,n,n,n,697 NFkB conf=n
Cc1ccc(-c2noc(-c3ccccc3Br)n2)cc1,n,n,n,x,n,n,n,697 NFkB conf=n
CCn1c2c(c(=N)c3c1CCC3)CCC2,n,n,n,n,n,n,x,
COc1cc(CSc2nnnn2-c2ccc(C)cc2)cc(OC)c1OC,n,44.2,n,n,58.7,n,60.2,697 NFkB conf=47.1
COc1ccc(C(=O)N(Cc2ccccc2)Cc2cc3cc4c(cc3[nH]c2=O)OCCO4)cc1,n,n,n,n,55,n,n,
Cc1ccc(C(=O)Nc2ncc(Cc3ccccc3)s2)o1,n,n,n,n,n,n,x,
O=[N+]([O-])c1cccc(S(=O)(=O)Nc2ccc(-c3ccc(N4CCOCC4)nn3)cc2)c1,x,n,n,n,n,n,x,
CCOc1ccc(C)cc1S(=O)(=O)n1cnc2ccccc21,n,n,n,n,54,n,n,
COc1cccc2c1C(=O)c1c(O)c3c(c(O)c1C2=O)C[C@@](O)(C(=O)CO)C[C@@H]3O[C@H]1C[C@H](N)[C@H](O)[C@H](C)O1,n,93.6,n,109.3,90.4,n,88.7,697 NFkB conf=76.8
Cc1nc(-c2ccccc2)cc(N2CCCC2)n1,n,n,n,n,n,n,x,
CCCCn1c(N)c(N(CCC(C)C)C(=O)Cc2ccc(S(=O)(=O)N3CCOCC3)s2)c(=O)[nH]c1=O,x,n,n,n,n,n,x,
Cc1ccccc1NS(=O)(=O)c1ccc(N2CCCC2=O)cc1,n,n,n,n,54,n,n,
COc1ccc(NC(=S)N/C(=N/CS(=O)(=O)c2ccccc2)c2ccccc2)cc1,n,n,n,n,n,n,n,
Cc1cccc(NC(=O)/C=C/c2cccs2)n1,n,n,n,n,n,n,n,
Cc1ccc(C(=O)N2CCN(c3ccc(NC(=O)c4ccc5c(c4)OCCO5)cc3)CC2)cc1,n,n,n,n,n,n,x,
Nc1c(-c2ccc(Cl)cc2)cnc2c(-c3ccccc3)cnn12,n,n,n,n,n,n,n,697 NFkB conf=n
COc1cc(/C=N/NC(=O)c2cc(-c3cccc(OC(C)C)c3)nc3ccccc23)ccc1O,x,n,n,n,n,n,x,697 NFkB conf=n
CC1=C(C(=O)OCc2ccccc2)C(c2ccc(Cl)cc2)NC(=O)N1CCCC(=O)O (configuration not stated),n,n,n,n,n,x,x,
Nc1ccccc1C(=O)NC(=O)Nc1ccc(Oc2ncc(Br)cn2)c(Cl)c1,x,x,x,x,x,n,x,
O=C(c1cccs1)N(Cc1nc2sc3c(c2c(=O)[nH]1)CCCC3)C1CCCC1,n,n,n,n,n,n,x,697 NFkB conf=n
FC(F)(F)c1nc2ccccc2n2c(-c3ccc(Cl)cc3Cl)nnc12,n,n,n,n,n,n,x,
SMILES,KLF5 inhibitor,697 NFkB inh,TMEM16A inh,aSyn UTR inh,Jurkat NFkB inh,ANO1 activ,Jurkat NFkB conf,others
O=C(N/N=C/c1cc(Br)cc(Cl)c1O)c1ccc2c(c1)OCO2,x,n,n,u,n,n,x,
N#CCOC(=O)c1c2c(nc3ccccc13)CCC2,n,n,n,n,n,n,x,
CN(C)c1ccc(-c2noc(-c3ccccc3O)n2)cc1,n,n,n,71,n,n,n,697 NFkB conf=n
COC(=O)c1cn[nH]c1NC(=S)Nc1ccc(Cl)c(Cl)c1,n,n,n,n,n,n,n,697 NFkB conf=n
O=C(Nc1nccs1)c1ccc2ccccc2c1,n,n,n,n,n,n,n,
Nc1nc(Cl)nc2c1ncn2C1CC(O)C(CO)O1 (configuration not stated),x,64.7,n,87.1,50.8,n,50.0,697 NFkB conf=67.6
O=CN1CCN(S(=O)(=O)c2ccc(S(=O)(=O)NC3CCCCC3)cc2)CC1,n,n,n,n,n,n,x,
CN(C)S(=O)(=O)c1ccc(C(=O)OCc2nnc(-c3ccccc3)o2)cc1,n,n,n,n,n,n,x,
O=C(Nc1ccc2ccccc2c1)C(c1ccccc1)C1CCCC1 (configuration not stated),n,n,n,n,n,n,x,697 NFkB conf=n
C/C(N)=C(/C#N)C(=O)CSc1nnc(-c2ccc3c(c2)OCO3)o1,n,n,n,u,n,n,n,697 NFkB conf=n
CC(C)c1ccc2nc(NC(=O)C3CC3)sc2c1,n,n,n,n,n,n,n,
CCCCc1ccc(-c2ccc(Br)cc2O)nc1,n,n,n,n,n,n,n,697 NFkB conf=n
c1ccc(-c2noc(-c3ccc4c(c3)OCO4)n2)cc1,n,n,n,n,n,n,n,697 NFkB conf=n
CCOC(=O)C1CCCN(S(=O)(=O)c2ccc3c(c2)N(C)C(=O)CC(=O)N3C)C1 (configuration not stated),n,n,n,n,n,n,x,
C/C(=N\Nc1nc(C(C)(C)C)cs1)c1ccc(O)cc1,n,n,n,n,n,n,x,
Cc1ccsc1C(=O)Nc1nc2ccccc2[nH]1,n,n,n,n,n,n,n,
C/C(=N\Nc1nncc2ccccc12)c1ccc(O)cc1,n,n,n,n,n,n,x,697 NFkB conf=n
CC(C)(C)C1C/C(=C/c2ccccn2)C(=O)/C(=C/c2ccccn2)C1 (configuration not stated),n,105,n,103,100,n,n,697 NFkB conf=n
CCOc1ccc2nc(-c3ccccc3)[nH]c2c1,n,n,n,n,n,n,x,697 NFkB conf=n
COc1cc(N)c(C(=O)c2nccc3cc(OC)c(OC)cc23)cc1OC,n,n,n,n,n,n,x,
COc1ccccc1/C=C1\SC(=S)N(CCC(=O)Nc2ccc(C(=O)O)c(O)c2)C1=O,n,n,n,n,n,n,x,
O=[N+]([O-])c1ccc(N2CCN(c3ccccc3)CC2)nc1,n,n,n,n,n,n,x,
Cc1cccc(-n2c(SCC(=O)Nc3ncc(Cl)cc3Cl)nc3ccccc32)c1,n,x,n,u,x,n,x,
COc1cc(NS(C)(=O)=O)ccc1Nc1c2ccccc2nc2ccccc12,x,n,n,x,72,n,82,697 NFkB conf=n
CC(C)Cn1c(N)c(C(=O)CSc2ccc3c(c2)OCCO3)c(=O)n(C)c1=O,n,39,n,n,54,n,n,697 NFkB conf=n
Brc1ccc(-c2cn3ccccc3n2)cc1,n,n,n,n,n,n,n,697 NFkB conf=n
CN[C@H]1CCc2cc(OC)c(OC)c(OC)c2-c2ccc(OC)c(=O)cc21,x,n,n,90,72,n,66,697 NFkB conf=n

# Source: PubChem (several laboratories)
